# Measured values published in PubChem BioAssay AID588453 (National Center for Advancing Translational Sciences (NCATS), 2011).
# The campaign covered roughly 390,000 compounds. About 4,000 (1%) were called active. Not shown: some 4% with an inconclusive outcome. The call rests on the fitted dose curve; in most records, active means well fitted inhibition curve with a large enough effect; inconclusive means small, poorly fitted or top-dose-only effect; inactive means no such curve, though single readings can be large or run the other way. The entries come from a sample that favours actives as a whole. Where a call stands in place of a potency, no number is given.
# Target: Thioredoxin reductase 1, cytoplasmic (Rattus norvegicus) (UniProt O89049)
# Sequence (O89049 whole entry, looked up): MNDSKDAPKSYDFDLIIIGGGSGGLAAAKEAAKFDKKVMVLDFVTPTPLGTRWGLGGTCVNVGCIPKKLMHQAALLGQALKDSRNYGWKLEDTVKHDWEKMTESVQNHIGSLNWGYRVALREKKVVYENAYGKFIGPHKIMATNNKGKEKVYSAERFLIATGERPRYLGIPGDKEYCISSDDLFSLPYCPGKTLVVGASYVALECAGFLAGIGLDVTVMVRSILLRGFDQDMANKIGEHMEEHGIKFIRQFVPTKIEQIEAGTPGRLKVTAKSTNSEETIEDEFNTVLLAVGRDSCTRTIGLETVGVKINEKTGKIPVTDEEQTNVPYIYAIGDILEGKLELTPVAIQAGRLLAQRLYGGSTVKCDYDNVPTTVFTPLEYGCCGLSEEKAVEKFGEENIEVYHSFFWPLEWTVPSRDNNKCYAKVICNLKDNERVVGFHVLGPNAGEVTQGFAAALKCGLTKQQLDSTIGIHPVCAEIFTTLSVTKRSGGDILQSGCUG
# Assay: qHTS Assay for Inhibitors of Mammalian Selenoprotein Thioredoxin Reductase 1 (TrxR1): qHTS; further: nearly all actives have a fitted effect of over 65% in size
# Settings: recombinant rTrxR1, NADPH fluorescence consumption, selenite substrate; series mostly up to 114 µM
# Procedure, shortened: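 Rat TrxR1 (90 nM in the dispensed reagent) was pre-reduced with 400 uM NADPH for 5 min at room temperature, then incubated with compound for 15 min. After 400 uM selenite was added, NADPH fluorescence (Ex 340/Em 450 nm) was followed for 8 min.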
# Potency means the concentration at half of the fitted maximal effect.
row,SMILES,Potency
1,CCc1cccc(NC(=O)c2cc(-c3ccccc3)n[nH]2)c1,inactive
2,CCc1nc2ccc(C(=O)N3CCN(c4cc(Cl)ccc4C)CC3)cc2nc1CC,inactive
3,CC(C)(C)c1cc(CN2CCN(CCC#N)CC2)cc(C(C)(C)C)c1O,4.47 µM (active)
4,Cc1nnc(SCC(=O)NNC(=O)c2ccc(Cl)cc2)n1CC1CCCO1 (stereo not given),inactive
5,COc1cc(NC(=O)c2nc3ccccc3nc2C)cc(OC)c1OC,inactive
6,CCc1ccccc1NC(=O)CSc1nc(C)c(C(=O)Nc2ccccc2)c(-c2ccc(Cl)cc2)c1C#N,inactive
7,COc1ccccc1C(=O)OCC(=O)NCCNC(=O)COC(=O)c1ccccc1OC,inactive
8,O=C(COc1ccccc1Cl)Nc1ccc2nc(SCC(=O)N3CCCC3)sc2c1,inactive
9,COc1ccc(-c2cc(C(F)(F)F)nc(SCC(=O)N(C)Cc3ccccc3)n2)cc1OC,inactive
10,Cc1ccccc1-n1nc(C)c2cc(C(=O)NC3CC3)sc21,inactive
11,CC(=O)OCC(NC(=O)C(Cc1ccccc1)NC(=O)OC(C)(C)C)C1OC(n2ccc(=O)[nH]c2=O)C(OC(C)=O)C1OC(C)=O (stereo not given),inactive
12,O=C(O)/C(=C/c1c(C(=O)O)[nH]c2cc(Cl)cc(Cl)c12)c1ccccc1,inactive
13,Cc1c(CCO)sc[n+]1CC(=O)c1ccc2ccccc2c1,inactive
14,CCCCNC(=O)CN1C(=O)NC(Cc2ccccc2)(Cc2ccccc2)C1=O,inactive
15,COc1ccc(NC(=O)c2ccc3nc(CCc4ccccc4)oc3c2)c(OC)c1,inactive
16,Cc1ccc(NC(=O)CSc2nc3ccccc3c3nc(CCn4cncc4C)nn23)cc1F,inactive
17,CCOC(=O)c1ccc(NC(=O)c2c(NCc3cccc(OC)c3)sc3c2CCC3)cc1,inactive
18,O=C(Nc1ccc([N+](=O)[O-])cc1)c1cnn2c1NC(=C1CC1)C=C2C(F)F,inactive
19,O=C(NC1CC(=O)N(c2ccc(Cl)cc2)C1)C1CCCC1 (stereo not given),inactive
20,Cc1ccc(C(=O)Nc2ccc3[nH]c(=O)c(=O)[nH]c3c2)cc1,inactive

row,SMILES,Potency
1,O=C(NC(Cc1ccccc1)C(=O)O)/C(=C\c1ccccc1)NC(=O)c1ccco1 (stereo not given),inactive
2,NC(=O)c1ccsc1NC(=O)c1ccco1,56.2 µM (active)
3,O=C(Nc1ccccc1)c1ccccc1OCc1ccccc1,inactive
4,O=C(CCC1N=C2c3ccccc3N=C(SCc3ccccc3F)N2C1=O)NCCc1ccccc1 (stereo not given),inactive
5,O=C(Nc1ccc(Br)cc1)c1ccc(Br)c(S(=O)(=O)NCc2ccccc2)c1,inactive
6,CCOc1ccc(CNC(=O)c2ccc(CS(=O)c3ccccc3)o2)cc1 (stereo not given),inactive
7,COc1ccccc1-n1c(=S)[nH]c2c(sc(=S)n2-c2ccc(C)cc2C)c1=O,inactive
8,c1ccc(CSc2nnc(-c3ccco3)c(-c3ccco3)n2)cc1,2.51 µM (active)
9,CCOC(=O)c1ccc(NC2=CC(c3ccc(OCC)cc3)N(c3ccc(C(=O)OCC)cc3)C2=O)cc1 (stereo not given),inactive
10,Cc1cccc(CSc2nc3ccncc3n2CC(=O)N(C)C2CCCCC2)c1,inactive
11,Cc1cccc(NC(=O)CN2CCCN(S(=O)(=O)c3ccc(Br)s3)CC2)c1,12.6 µM (active)
12,CCOc1ccc(N(Cc2ccccc2)C(=O)c2nc(SCC)ncc2Cl)cc1,inactive
13,OC[C@H]1O[C@@H](n2cnc3c(NC4CCCC4)ncnc32)[C@H](O)[C@H]1O,inactive
14,Cc1cc(O)ccc1NC1=CC(=O)CC(C)(C)C1,inactive
15,Cc1ccc(C2C(C#N)C(C#N)N3CCCN23)cc1 (stereo not given),22.4 µM (active)
16,Cc1ccc2nc(N3CCN(c4cccc(Cl)c4)CC3)c3nnnn3c2c1,inactive
17,COC(=O)C1=C(C)N(C(C)c2ccccc2)C(=O)/C1=C\c1ccco1 (stereo not given),28.2 µM (active)
18,CCOC(=O)Cc1ccc(NC(=O)Nc2c[nH]c(=O)[nH]c2=O)cc1,inactive
19,C=C(C)C(=O)O[C@H]1C/C(C)=C\C(=O)/C=C(\C)[C@H](O)[C@@H]2OC(=O)C(=C)[C@@H]21,39.8 µM (active)
20,Cc1ccc(/C=C/C(=O)OCC(=O)NCc2ccc(Cl)cc2)o1,inactive

row,SMILES,Potency
1,Cc1ccc(Cn2c(=O)n(Cc3nc(-c4ccccc4)no3)c(=O)c3cc4c(cc32)OCO4)cc1,inactive
2,CCOc1ccc(NC(=O)Cn2c(=O)n(CCCC(=O)NCc3ccc4c(c3)OCO4)c(=O)c3ccccc32)cc1,inactive
3,CCc1ccc(NS(=O)(=O)c2ccc3[nH]cc(C(=O)NCCc4cccc(C)c4)c(=O)c3c2)cc1,inactive
4,CCOc1cc(CNC(=O)c2sc3ncnc(N(C)C4CCCCC4)c3c2C)ccc1OC,inactive
5,C/C=C(\C)C(=O)N1CC2(CC(c3cccc(NC(=O)CCCCC)c3)=NO2)C[C@@H]1C(N)=O (stereo not given in full),inactive
6,Cc1nnc(SCc2cc(=O)[nH]c(N3CCN(Cc4ccccc4)CC3)n2)s1,inactive
7,Cc1c(Cl)cccc1NC(=O)CCS(=O)(=O)c1ccc2c(c1)oc(=O)n2C,inactive
8,COC1=CC(=O)OC(c2ccc(OC)cc2)C1 (stereo not given),inactive
9,CCC1(C)CC(=O)c2c(ccc3oc(C(=O)Nc4ccc(C(C)=O)cc4)c(C)c23)O1 (stereo not given),inactive
10,CC1(C)C/C(=N/Nc2ccc([N+](=O)[O-])cc2[N+](=O)[O-])C(C)(C)O1,inactive
11,O=C1/C(=C\c2cccnc2)CN(Cc2ccccc2)C/C1=C\c1cccnc1,50.1 µM (active)
12,Cc1ccc(-c2nc(CS(=O)CC(=O)N3CCN(c4ncccn4)CC3)c(C)o2)cc1 (stereo not given),10 µM (active)
13,CN(C)c1ccc(/C=c2\[nH]c(=O)/c(=C/c3ccc(N(C)C)cc3)[nH]c2=O)cc1,inactive
14,CCOc1cc2[nH]c(=S)n(Cc3ccc(C(=O)N4CCN(C)CC4)cc3)c(=O)c2cc1OCC,inactive
15,COc1ccc(OC)c(CNC(=O)c2c3c(nc4ccccc24)C(=O)N(C2CCCCC2)C3)c1,inactive
16,Oc1ccc(N2CCN(C(=S)NCc3ccccc3)CC2)cc1,inactive
17,Brc1ccc(C2=CC(c3ccco3)n3ncnc3N2)cc1 (stereo not given),39.8 µM (active)
18,Fc1cc(Br)ccc1NC(=S)Nc1cccnc1,50.1 µM (active)
19,Cc1ccc(C)n1-c1ccncc1,inactive
20,CCOC(=O)Nc1ccc(S(=O)(=O)N(C)C(C)C)cc1,inactive
